In assay [1] the test system is Wnt5a (protein binding on small-molecule microarray). Kind of assay: Wnt5a binders on small-molecule microarray, primary screen, biophysical, 635/667 nm fluorescence (AID 1142).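 Further: fluorescence read at 667 nm with signal to noise per printed feature.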 To be noted: 635 nm fluorescence, higher = more signal.
Assay [2] can be described thus: cell viability in Huh7 cells, primary screen, cytotoxicity control for HCV replication inhibitor project, CellTiter-Glo luminescence, basal, 48 h (AID 1143).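 Further: Huh7 hepatoma cells carrying a hepatitis C replication reporter with no stimulus; test concentration not given here.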 As to conditions: Huh7 HCV replicon, higher = more signal, called active from +8 up or from −8 down.
Assay [3] can be described thus: P. aeruginosa biofilm formation inhibitors, primary screen, PAO1 strain, BacTiter-Glo luminescence, LB-PBS (AID 1144). As to conditions: 12 h, higher = more signal.
Assay [4] in a line: CREB reporter modulators without forskolin, primary screen, cell-based, PC12, CRE-LacZ reporter, unstimulated (AID 1145). As to conditions: no forskolin, luminescence, 4.5 h, higher = more signal, called active from +8 up or from −8 down.
Assay [5] in a line: CREB reporter modulators under forskolin, primary screen, cell-based, PC12, CRE-LacZ reporter, forskolin-stimulated (AID 1146).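 Further: PC12 cells with 6xCRE LacZ reporter stimulated by forskolin 10 µM; beta-galactosidase reporter signal reflecting CREB driven transcription.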 To be noted: luminescence, 4.5 h, higher = more signal, called active from +8 up or from −8 down.
The target of assay [6] is Streptavidin (Streptomyces avidinii) (UniProt P22629). Kind of assay: streptavidin binders on small-molecule microarray, primary screen, artefact control for SMM compound annotation, biophysical, 635/667 nm fluorescence (AID 1147).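 Further: signal reflects streptavidin binding to arrayed compounds as a control protein.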 To be noted: streptavidin binding, higher = more signal.
Sequence of Streptavidin (Streptomyces avidinii) (P22629 whole entry, looked up): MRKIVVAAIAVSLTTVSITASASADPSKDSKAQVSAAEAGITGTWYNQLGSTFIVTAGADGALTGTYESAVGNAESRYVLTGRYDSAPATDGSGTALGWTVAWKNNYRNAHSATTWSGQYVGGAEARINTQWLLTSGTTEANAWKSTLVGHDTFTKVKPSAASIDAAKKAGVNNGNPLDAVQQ
Assay [7] in a line: small-molecule binders of probe aInhba, primary screen, biochemical, small-molecule microarray, 635/667 nm fluorescence (AID 1148).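 Further: score merges 667nm spot fluorescence with signal-to-noise for antibody binding to printed compounds.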 As to conditions: higher = more signal.
In assay [8] the target is Torsin-1A (Homo sapiens) (UniProt O14656). Kind of assay: torsin A binders from cell lysate, primary screen, small-molecule microarray, wild-type, 635/667 nm (AID 1149). As to conditions: COS7 hTOR1A-WT lysate, 635 nm fluorescence, higher = more signal.
Sequence of Torsin-1A (Homo sapiens) (O14656 whole entry, looked up): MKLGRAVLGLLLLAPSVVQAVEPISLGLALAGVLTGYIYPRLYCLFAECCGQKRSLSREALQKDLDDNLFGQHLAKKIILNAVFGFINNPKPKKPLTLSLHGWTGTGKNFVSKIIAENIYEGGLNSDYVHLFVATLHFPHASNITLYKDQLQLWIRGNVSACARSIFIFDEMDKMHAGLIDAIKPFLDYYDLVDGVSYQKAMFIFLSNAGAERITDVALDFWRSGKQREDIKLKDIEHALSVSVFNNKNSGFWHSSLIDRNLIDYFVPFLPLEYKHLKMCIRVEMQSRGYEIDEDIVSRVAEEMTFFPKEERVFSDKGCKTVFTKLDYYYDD
For assay [9] the target is unchanged. Description: small-molecule binders of mutant TOR1A in lysate, primary screen, cell lysate, small-molecule microarray, COS7 lysate, 635/667 nm fluorescence (AID 1150).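 Further: score pools 667 nm emission and signal to noise measuring lysate protein binding.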 As to conditions: COS7 hTOR1A mutant lysate, 635 nm fluorescence, higher = more signal.
In assay [10] the test system is Sonic hedgehog protein (Shh). Description: small-molecule binders of Shh protein, primary screen, biochemical, small-molecule microarray, 635/667 nm fluorescence (AID 1151).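 Further: Shh protein binding to compounds spotted on small-molecule microarray slides; score combines spot fluorescence intensity with signal-to-noise across triplicate slides.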 As to conditions: small-molecule microarray binding, 635 nm fluorescence; higher = more signal.
Assay [11] in a line: E. coli DRC41 culture turbidity changes, primary screen, E. coli filamentation inducer project, strain DRC41, OD650, 48 h (AID 1152).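 Further: E. coli MC1000 strain DRC41 lacking acrAB efflux pump and sulA.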 As to conditions: E. coli DRC41 (acrAB sulA), higher = more signal, called active from +8 up or from −8 down.
A short description of assay [12]: small-molecule binders of probe aLefty1, primary screen, biochemical, small-molecule microarray, 635/667 nm fluorescence (AID 1153).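 Further: score merges spot fluorescence with signal-to-noise ratio from the scanned slide images.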 As to conditions: higher = more signal.
Assay [13] can be described thus: PSAC antagonists in infected red cells, primary screen, cell-based, P. falciparum Indochina, OD700, 1 h (AID 1154). To be noted: P. falciparum Indochina infected RBC osmotic lysis, higher = more signal, called active from +8 up or from −8 down.
Assay [14] in a line: PSAC antagonists in infected red cells, primary screen, cell-based, P. falciparum Indochina, OD700, 2 h (AID 1155).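 Further: lysis reports solute entry through the parasite surface anion channel PSAC; channel blockers reduce lysis of infected cells.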 As to conditions: P. falciparum Indochina infected erythrocytes, osmotic lysis OD700; higher = more signal, called active from +8 up or from −8 down.
Assay [15] can be described thus: osmotic lysis modulators in infected erythrocytes, primary screen, PSAC antagonist project, cell-based, P. falciparum Indochina, OD700, 3 h (AID 1156). To be noted: higher = more signal, called active from +8 up or from −8 down.
A short description of assay [16]: PSAC antagonists in infected red cells, primary screen, cell-based, P. falciparum Indochina, OD700, 18 h (AID 1157). To be noted: P. falciparum Indochina infected erythrocytes, osmotic lysis OD700, 18 h; higher = more signal, called active from +8 up or from −8 down.
The nature of assay [17]: modulators of S6 phosphorylation in cells, primary screen, cell-based, A549, cytoblot, luminescence, serum-stimulated (AID 1158).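 Further: serum-stimulated A549 lung adenocarcinoma cells; signal is phosphorylated S6 detected by cytoblot immunostaining with HRP secondary.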 As to conditions: A549 phospho-S6 cytoblot, 5 h, higher = more signal.
For assay [18], the target named is NADPH oxidase 2 (Homo sapiens) (UniProt P04839). Kind of assay: NOX2-dependent H2O2 signal modulators, primary screen, NOX inhibitor project, cell-based, HEK293-NOX2, PMA-stimulated, Amplex Red fluorescence (AID 1159). Further: test concentration not given here. As to conditions: 45 min, higher = more signal, called active from +8 up or from −8 down.
Sequence of NADPH oxidase 2 (Homo sapiens) (P04839 whole entry, looked up): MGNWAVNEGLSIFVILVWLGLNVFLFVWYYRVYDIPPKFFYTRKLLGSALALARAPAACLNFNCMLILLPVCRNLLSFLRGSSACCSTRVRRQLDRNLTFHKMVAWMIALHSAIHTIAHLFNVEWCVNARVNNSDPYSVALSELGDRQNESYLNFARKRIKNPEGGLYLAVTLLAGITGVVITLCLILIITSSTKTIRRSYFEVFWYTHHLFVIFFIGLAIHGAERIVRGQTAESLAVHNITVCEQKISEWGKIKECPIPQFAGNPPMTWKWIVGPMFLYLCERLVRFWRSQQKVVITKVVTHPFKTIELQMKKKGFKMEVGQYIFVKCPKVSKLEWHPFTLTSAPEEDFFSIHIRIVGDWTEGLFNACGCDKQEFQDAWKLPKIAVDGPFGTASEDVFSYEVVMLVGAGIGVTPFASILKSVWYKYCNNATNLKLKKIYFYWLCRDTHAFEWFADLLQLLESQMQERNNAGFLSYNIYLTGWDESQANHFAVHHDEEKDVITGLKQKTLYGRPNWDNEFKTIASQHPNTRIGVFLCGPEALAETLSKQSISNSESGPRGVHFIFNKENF
In assay [19] the target is NADPH oxidase 4 (Homo sapiens) (UniProt Q9NPH5). Description: NOX4-dependent H2O2 signal modulators, primary screen, NOX inhibitor project, cell-based, HEK293-NOX4, tetracycline-induced, Amplex Red fluorescence (AID 1160). As to conditions: 45 min, higher = more signal, called active from +8 up or from −8 down.
Sequence of NADPH oxidase 4 (Homo sapiens) (Q9NPH5 whole entry, looked up): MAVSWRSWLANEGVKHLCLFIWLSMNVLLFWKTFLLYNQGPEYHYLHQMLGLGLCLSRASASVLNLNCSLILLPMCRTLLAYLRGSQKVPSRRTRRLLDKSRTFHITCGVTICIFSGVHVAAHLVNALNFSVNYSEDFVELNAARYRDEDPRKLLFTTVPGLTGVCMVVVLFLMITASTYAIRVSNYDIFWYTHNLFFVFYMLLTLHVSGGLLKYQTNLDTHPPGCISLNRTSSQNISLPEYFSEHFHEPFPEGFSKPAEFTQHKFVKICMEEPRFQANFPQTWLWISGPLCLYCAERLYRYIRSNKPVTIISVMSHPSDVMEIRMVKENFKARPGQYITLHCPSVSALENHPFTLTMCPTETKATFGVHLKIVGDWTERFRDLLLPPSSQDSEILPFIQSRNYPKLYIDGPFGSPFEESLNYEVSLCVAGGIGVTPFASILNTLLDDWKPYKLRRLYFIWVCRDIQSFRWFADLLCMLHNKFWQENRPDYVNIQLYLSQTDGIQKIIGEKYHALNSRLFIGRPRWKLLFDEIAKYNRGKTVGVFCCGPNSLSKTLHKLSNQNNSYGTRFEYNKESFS
The target of assay [20] is NADPH oxidase 5 (Homo sapiens) (UniProt Q96PH1). Description: NOX5-dependent H2O2 signal modulators, primary screen, NOX inhibitor project, cell-based, HEK293-NOX5, Amplex Red fluorescence (AID 1161). As to conditions: HEK293-NOX5, ionomycin, 45 min, higher = more signal.
Sequence of NADPH oxidase 5 (Homo sapiens) (Q96PH1 whole entry, looked up): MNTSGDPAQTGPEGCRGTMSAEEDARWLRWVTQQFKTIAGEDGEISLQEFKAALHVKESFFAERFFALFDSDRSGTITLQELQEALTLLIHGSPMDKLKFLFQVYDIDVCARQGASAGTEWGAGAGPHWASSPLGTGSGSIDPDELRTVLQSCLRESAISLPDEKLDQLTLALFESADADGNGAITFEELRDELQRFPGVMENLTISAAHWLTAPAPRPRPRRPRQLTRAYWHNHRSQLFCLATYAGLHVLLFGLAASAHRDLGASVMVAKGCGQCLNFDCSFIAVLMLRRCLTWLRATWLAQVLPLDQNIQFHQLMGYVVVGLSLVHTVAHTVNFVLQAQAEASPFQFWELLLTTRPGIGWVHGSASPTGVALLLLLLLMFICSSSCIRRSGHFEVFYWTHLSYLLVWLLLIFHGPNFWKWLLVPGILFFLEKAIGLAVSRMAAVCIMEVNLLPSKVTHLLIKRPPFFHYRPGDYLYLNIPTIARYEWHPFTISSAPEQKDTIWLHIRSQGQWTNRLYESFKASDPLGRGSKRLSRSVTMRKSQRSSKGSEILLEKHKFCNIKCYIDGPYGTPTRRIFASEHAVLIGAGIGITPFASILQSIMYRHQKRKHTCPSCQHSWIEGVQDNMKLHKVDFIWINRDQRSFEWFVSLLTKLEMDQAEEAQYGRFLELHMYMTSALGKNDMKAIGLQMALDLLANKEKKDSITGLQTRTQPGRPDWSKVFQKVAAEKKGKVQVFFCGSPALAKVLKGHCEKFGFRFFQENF

The text below walks through data of PubChem BioAssay.

Active and inactive are the calls of the source. Unless noted, how the calls were made is not given here.

Take `CCCCCCc1nc(-c2ccc(-c3ccc(Cl)c(Cl)c3)o2)c(C)c2c1[Si](C(C)C)(C(C)C)OC2`: the composite z-score is -0.412 in assay [1]; 0.0199 in assay [6]; -0.0933 in assay [7]; -0.782 in the assay with Torsin-1A (Homo sapiens) [8]; 0.0515 with Torsin-1A (Homo sapiens) [9]; 0.14 in assay [10]. Also, the composite z-score in assay [12] is -0.198. Further, the z-score in [2] was -5.66 (inactive); in assay [3], -1.17 (inactive); in [4] it was 0.236 (inactive); in assay [5], 0.246 (inactive); in assay [11], -0.369 (inactive); in [13], 1.88 (inactive). Besides, the z-score is -0.712 (inactive) in assay [14]; 0.627 (inactive) in assay [15]; -1.57 (inactive) in assay [16]; 1.7 in assay [17]; -4.51 (inactive) in assay [18]; -2.74 (inactive) in assay [19]. Further, the z-score in assay [20] is -4.66.
Consider `NC(=O)N1C(=O)C2C(C1=O)C1C=C(CCCO)C2C(C2CC2)N1Cc1cc2c(cc1Br)OCO2` (stereo not given), for which the composite z-score in assay [1] is -0.219; in assay [6], 0.129; in assay [7] it was -0.157; with Torsin-1A (Homo sapiens) [8], 0.0457; with Torsin-1A (Homo sapiens) [9], 0.28; in assay [10] it was 0.195. Moreover, the composite z-score in [12] stood at 0.19. Further, the z-score in assay [2] was -0.387 (inactive); in assay [3] it was 1.44 (inactive); in [4], 4.37 (inactive); in assay [5], 0.0317 (inactive); in assay [11], -0.766 (inactive); in [13] it was 4.92 (inactive). Besides, the z-score in assay [14] is 0.494 (inactive); in [15], -0.23 (inactive); in assay [16], 0.357 (inactive); in assay [17], 0.415; in assay [18] it was 0.334 (inactive); in [19] it was -0.381 (inactive). The z-score in assay [20] was -0.344.
Turning to `O=C1OCC=C[C@H]2OC34C=CCN(CCN5CCOCC5)C(=O)[C@H]3N(CCO)C(=O)[C@@H]4[C@@H]12` (stereo not given in full), the composite z-score in [1] is -0.38; in assay [6], -0.175; in assay [7], -0.359; with Torsin-1A (Homo sapiens) [8], -0.618; in the assay with Torsin-1A (Homo sapiens) [9], -0.61; in assay [10] it was 1.93. For the same compound, the composite z-score in assay [12] is -0.279. Moreover, the z-score was -0.117 (inactive) in assay [2]; 1.82 (inactive) in [3]; 0.459 (inactive) in assay [4]; 0.168 (inactive) in [5]; -0.738 (inactive) in assay [11]; 0.418 (inactive) in [13]. In addition, the z-score in [14] was 0.009 (inactive); in assay [15], -0.392 (inactive); in [16], 0.33 (inactive); in assay [17], -0.822; in assay [18], 1.4 (inactive); in assay [19] it was 0.628 (inactive). The compound further showed a z-score in [20] of 1.72.
Turning to `CCCCC(=C=CC[C@H](O)c1cccc(OCCO)c1)C[C@H](O)c1ccccn1`, the composite z-score in [1] was 0.11; in [6] it was 0.329; in [7], -0.101; in the assay with Torsin-1A (Homo sapiens) [8], 0.147; in the assay with Torsin-1A (Homo sapiens) [9], 0.704; in assay [10], 0.577. In [12], the composite z-score was -0.272. Also, the z-score in assay [2] was -2.42 (inactive); in [3] it was -0.478 (inactive); in assay [4] it was 0.685 (inactive); in assay [5] it was -0.738 (inactive); in assay [11], 1.81 (inactive); in assay [13], 13.6 (active). In addition, the z-score was 0.938 (inactive) in assay [14]; 1.09 (inactive) in assay [15]; -0.676 (inactive) in assay [16]; 1.54 in [17]; -1.12 (inactive) in [18]; -0.337 (inactive) in assay [19]. Further, the z-score in assay [20] was -1.75.
Turning to `O=C1O[C@H](c2ccccc2)[C@H](c2ccccc2)N2[C@H]1[C@@H](C(=O)N1CCN(c3ncccn3)CC1)[C@]1(C(=O)Nc3ccc(C#CC4=CCCCC4)cc31)[C@H]2c1ccccc1OCCO`, the composite z-score came out at 0.406 in assay [1]; 0.895 in [6]; 0.772 in assay [7]; 0.0637 with Torsin-1A (Homo sapiens) [8]; 0.0096 in the assay with Torsin-1A (Homo sapiens) [9]; 1.79 in assay [10]. Besides, the composite z-score in [12] was determined as 1.52. Besides, the z-score was -3.34 (inactive) in assay [2]; -0.869 (inactive) in assay [3]; -0.581 (inactive) in assay [4]; -0.111 (inactive) in [5]; -0.544 (inactive) in assay [11]; 1.45 (inactive) in assay [13]. Also, the z-score was 0.746 (inactive) in [14]; 0.774 (inactive) in [15]; 1.03 (inactive) in [16]; -0.187 in assay [17]; 1.46 (inactive) in assay [18]; 0.867 (inactive) in assay [19]. Besides, the z-score in [20] stood at 1.01.
